# Test results as given in the supplement of paper PMC4466140.
# Legend:
# Assay in all cases: SPOT peptide array binding signal intensity (averaged, normalized) (arbitrary units (background-subtracted, floor 0; scale differs between SH3 domains)); higher = stronger binding of the SH3 domain to the peptide
# AgAbp1 = biological target: AgAbp1
# Experimental: (§1)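 GST-tagged SH3 domains from S. cerevisiae (Sc), A. gossypii (Ag), C. albicans (Ca) and S. pombe (Sp) were incubated at 10 ug/ml overnight at 4 C on cellulose SPOT membranes carrying 292 synthetic 15-mer peptides mined from the S. cerevisiae proteome (cysteines replaced by serines). Binding was detected with anti-GST antibody, HRP secondary and chemiluminescence, quantified with Genespotter, and reported as normalized spot intensities averaged over biological replicates.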
# AgBbc1 = biological target: AgBbc1
# Experimental: as §1
# AgBem1-D1 = biological target: AgBem1-D1
# Experimental: as §1
# AgBzz1-D1 = biological target: AgBzz1-D1
# Experimental: as §1
# AgBzz1-D2 = biological target: AgBzz1-D2
# Experimental: as §1
# AgCyk3 = biological target: AgCyk3
# Experimental: as §1
# AgFus1 = biological target: AgFus1
# Experimental: as §1
# AgHof1 = biological target: AgHof1
# Experimental: as §1
# AgHse1 = biological target: AgHse1
# Experimental: as §1
# AgLsb1 = biological target: AgLsb1
# Experimental: as §1
# AgLsb4 = biological target: AgLsb4
# Experimental: as §1
# AgMyo5 = biological target: AgMyo5
# Experimental: as §1
# AgNbp2 = biological target: AgNbp2
# Experimental: as §1
# AgRvs167 = biological target: AgRvs167
# Experimental: as §1
# AgSho1 = biological target: AgSho1
# Experimental: as §1
# AgSla1-D1-D2 = biological target: AgSla1-D1-D2
# Experimental: as §1
# AgSla1-D3 = biological target: AgSla1-D3
# Experimental: as §1
# CaAbp1-D1 = biological target: CaAbp1-D1
# Experimental: as §1
# CaAbp1-D2 = biological target: CaAbp1-D2
# Experimental: as §1
# CaBbc1 = biological target: CaBbc1
# Experimental: as §1
# CaBem1-D1 = biological target: CaBem1-D1
# Experimental: as §1
# CaBzz1-D1 = biological target: CaBzz1-D1
# Experimental: as §1
# CaBzz1-D2 = biological target: CaBzz1-D2
# Experimental: as §1
# CaCyk3 = biological target: CaCyk3
# Experimental: as §1
# CaFus1 = biological target: CaFus1
# Experimental: as §1
# CaHof1 = biological target: CaHof1
# Experimental: as §1
# CaHse1 = biological target: CaHse1
# Experimental: as §1
# CaLsb1 = biological target: CaLsb1
# Experimental: as §1
# CaLsb4 = biological target: CaLsb4
# Experimental: as §1
# CaMyo5 = biological target: CaMyo5
# Experimental: as §1
# CaNbp2 = biological target: CaNbp2
# Experimental: as §1
# CaRvs167 = biological target: CaRvs167
# Experimental: as §1
# CaRvs167-3 = biological target: CaRvs167-3
# Experimental: as §1
# CaSho1 = biological target: CaSho1
# Experimental: as §1
# CaSla1-D1-D2 = biological target: CaSla1-D1-D2
# Experimental: as §1
# CaSla1-D3 = biological target: CaSla1-D3
# Experimental: as §1
# ScAbp1 = biological target: ScAbp1
# Experimental: as §1
# ScBbc1 = biological target: ScBbc1
# Experimental: as §1
# ScBem1-D1 = biological target: ScBem1-D1
# Experimental: as §1
# ScBzz1-D1 = biological target: ScBzz1-D1
# Experimental: as §1
# ScBzz1-D2 = biological target: ScBzz1-D2
# Experimental: as §1
# ScCyk3 = biological target: ScCyk3
# Experimental: as §1
# ScFus1 = biological target: ScFus1
# Experimental: as §1
# ScHof1 = biological target: ScHof1
# Experimental: as §1
# ScHse1 = biological target: ScHse1
# Experimental: as §1
# ScLsb1 = biological target: ScLsb1
# Experimental: as §1
# ScLsb2 = biological target: ScLsb2
# Experimental: as §1
# ScLsb3 = biological target: ScLsb3
# Experimental: as §1
# ScLsb4 = biological target: ScLsb4
# Experimental: as §1
# ScMyo3 = biological target: ScMyo3
# Experimental: as §1
# ScMyo5 = biological target: ScMyo5
# Experimental: as §1
# ScNbp2 = biological target: ScNbp2
# Experimental: as §1
# ScPex13 = biological target: ScPex13
# Experimental: as §1
# ScRvs167 = biological target: ScRvs167
# Experimental: as §1
# ScSho1 = biological target: ScSho1
# Experimental: as §1
# ScSla1-D1-D2 = biological target: ScSla1-D1-D2
# Experimental: as §1
# ScSla1-D3 = biological target: ScSla1-D3
# Experimental: as §1
# SpAbp1-D1 = biological target: SpAbp1-D1
# Experimental: as §1
# SpBbc1 = biological target: SpBbc1
# Experimental: as §1
# SpBzz1-D1 = biological target: SpBzz1-D1
# Experimental: as §1
# SpBzz1-D2 = biological target: SpBzz1-D2
# Experimental: as §1
# SpCyk3 = biological target: SpCyk3
# Experimental: as §1
# SpHof1 = biological target: SpHof1
# Experimental: as §1
# SpHof1-2 = biological target: SpHof1-2
# Experimental: as §1
# SpHof1-3 = biological target: SpHof1-3
# Experimental: as §1
# SpHse1 = biological target: SpHse1
# Experimental: as §1
# SpLsb1 = biological target: SpLsb1
# Experimental: as §1
# SpLsb4 = biological target: SpLsb4
# Experimental: as §1
# SpMyo1 = biological target: SpMyo1
# Experimental: as §1
# SpNbp2 = biological target: SpNbp2
# Experimental: as §1
# SpPex13 = biological target: SpPex13
# Experimental: as §1
# SpRvs167 = biological target: SpRvs167
# Experimental: as §1
# SpSla1-D1-D2 = biological target: SpSla1-D1-D2
# Experimental: as §1
# SpSla1-D3 = biological target: SpSla1-D3
# Experimental: as §1
binder,measurement,setting,value
RRRRRPHRIERPLSN,SPOT peptide array binding signal intensity,AgAbp1,25
same,SPOT peptide array binding signal intensity,AgBbc1,170
same,SPOT peptide array binding signal intensity,AgBem1-D1,136
same,SPOT peptide array binding signal intensity,AgBzz1-D1,33
same,SPOT peptide array binding signal intensity,AgBzz1-D2,43
same,SPOT peptide array binding signal intensity,AgCyk3,33
same,SPOT peptide array binding signal intensity,AgFus1,322
same,SPOT peptide array binding signal intensity,AgHof1,28.5
same,SPOT peptide array binding signal intensity,AgHse1,833
same,SPOT peptide array binding signal intensity,AgLsb1,4.25
same,SPOT peptide array binding signal intensity,AgLsb4,160
same,SPOT peptide array binding signal intensity,AgMyo5,2.25
same,SPOT peptide array binding signal intensity,AgNbp2,72
same,SPOT peptide array binding signal intensity,AgRvs167,3.17
same,SPOT peptide array binding signal intensity,AgSho1,37.5
same,SPOT peptide array binding signal intensity,AgSla1-D1-D2,354
same,SPOT peptide array binding signal intensity,AgSla1-D3,1
same,SPOT peptide array binding signal intensity,CaAbp1-D1,454
same,SPOT peptide array binding signal intensity,CaAbp1-D2,512
same,SPOT peptide array binding signal intensity,CaBbc1,300
same,SPOT peptide array binding signal intensity,CaBem1-D1,53.5
same,SPOT peptide array binding signal intensity,CaBzz1-D1,96
same,SPOT peptide array binding signal intensity,CaBzz1-D2,34
same,SPOT peptide array binding signal intensity,CaCyk3,147
same,SPOT peptide array binding signal intensity,CaFus1,525
same,SPOT peptide array binding signal intensity,CaHof1,≤ 0
same,SPOT peptide array binding signal intensity,CaHse1,30.5
same,SPOT peptide array binding signal intensity,CaLsb1,1.5
same,SPOT peptide array binding signal intensity,CaLsb4,108
same,SPOT peptide array binding signal intensity,CaMyo5,2
QRIRKIPGIPLMSVG,SPOT peptide array binding signal intensity,AgAbp1,26
same,SPOT peptide array binding signal intensity,AgBbc1,184
same,SPOT peptide array binding signal intensity,AgBem1-D1,63.5
same,SPOT peptide array binding signal intensity,AgBzz1-D1,19.5
same,SPOT peptide array binding signal intensity,AgBzz1-D2,34
same,SPOT peptide array binding signal intensity,AgCyk3,1
same,SPOT peptide array binding signal intensity,AgFus1,296
same,SPOT peptide array binding signal intensity,AgHof1,29.2
same,SPOT peptide array binding signal intensity,AgHse1,194
same,SPOT peptide array binding signal intensity,AgLsb1,13.8
same,SPOT peptide array binding signal intensity,AgLsb4,258
same,SPOT peptide array binding signal intensity,AgMyo5,≤ 0
same,SPOT peptide array binding signal intensity,AgNbp2,486
same,SPOT peptide array binding signal intensity,AgRvs167,54.8
same,SPOT peptide array binding signal intensity,AgSho1,104
same,SPOT peptide array binding signal intensity,AgSla1-D1-D2,40.5
same,SPOT peptide array binding signal intensity,AgSla1-D3,11.5
same,SPOT peptide array binding signal intensity,CaAbp1-D1,253
same,SPOT peptide array binding signal intensity,CaAbp1-D2,358
same,SPOT peptide array binding signal intensity,CaBbc1,226
same,SPOT peptide array binding signal intensity,CaBem1-D1,34.5
same,SPOT peptide array binding signal intensity,CaBzz1-D1,162
same,SPOT peptide array binding signal intensity,CaBzz1-D2,106
same,SPOT peptide array binding signal intensity,CaCyk3,49.5
same,SPOT peptide array binding signal intensity,CaFus1,707
same,SPOT peptide array binding signal intensity,CaHof1,0.25
same,SPOT peptide array binding signal intensity,CaHse1,94.2
same,SPOT peptide array binding signal intensity,CaLsb1,1.25
same,SPOT peptide array binding signal intensity,CaLsb4,2460
same,SPOT peptide array binding signal intensity,CaMyo5,1.5
same,SPOT peptide array binding signal intensity,CaNbp2,549
same,SPOT peptide array binding signal intensity,CaRvs167,296
same,SPOT peptide array binding signal intensity,CaRvs167-3,6.5
same,SPOT peptide array binding signal intensity,CaSho1,303
same,SPOT peptide array binding signal intensity,CaSla1-D1-D2,817
same,SPOT peptide array binding signal intensity,CaSla1-D3,38.5
same,SPOT peptide array binding signal intensity,ScAbp1,99
same,SPOT peptide array binding signal intensity,ScBbc1,32.5
same,SPOT peptide array binding signal intensity,ScBem1-D1,13.5
same,SPOT peptide array binding signal intensity,ScBzz1-D1,2
same,SPOT peptide array binding signal intensity,ScBzz1-D2,25
same,SPOT peptide array binding signal intensity,ScCyk3,7
same,SPOT peptide array binding signal intensity,ScFus1,284
same,SPOT peptide array binding signal intensity,ScHof1,2
same,SPOT peptide array binding signal intensity,ScHse1,553
same,SPOT peptide array binding signal intensity,ScLsb1,9.25
same,SPOT peptide array binding signal intensity,ScLsb2,13
same,SPOT peptide array binding signal intensity,ScLsb3,3970
same,SPOT peptide array binding signal intensity,ScLsb4,349
same,SPOT peptide array binding signal intensity,ScMyo3,≤ 0
same,SPOT peptide array binding signal intensity,ScMyo5,≤ 0
same,SPOT peptide array binding signal intensity,ScNbp2,672
same,SPOT peptide array binding signal intensity,ScPex13,408
same,SPOT peptide array binding signal intensity,ScRvs167,1160
same,SPOT peptide array binding signal intensity,ScSho1,1280
same,SPOT peptide array binding signal intensity,ScSla1-D1-D2,1610
same,SPOT peptide array binding signal intensity,ScSla1-D3,64
same,SPOT peptide array binding signal intensity,SpAbp1-D1,116
same,SPOT peptide array binding signal intensity,SpBbc1,9.25
same,SPOT peptide array binding signal intensity,SpBzz1-D1,176
same,SPOT peptide array binding signal intensity,SpBzz1-D2,5.75
same,SPOT peptide array binding signal intensity,SpCyk3,5
same,SPOT peptide array binding signal intensity,SpHof1,140
same,SPOT peptide array binding signal intensity,SpHof1-2,51.5
same,SPOT peptide array binding signal intensity,SpHof1-3,440
same,SPOT peptide array binding signal intensity,SpHse1,242
same,SPOT peptide array binding signal intensity,SpLsb1,17
same,SPOT peptide array binding signal intensity,SpLsb4,3060
same,SPOT peptide array binding signal intensity,SpMyo1,≤ 0
same,SPOT peptide array binding signal intensity,SpNbp2,359
same,SPOT peptide array binding signal intensity,SpPex13,22
same,SPOT peptide array binding signal intensity,SpRvs167,1140
same,SPOT peptide array binding signal intensity,SpSla1-D1-D2,89.5
same,SPOT peptide array binding signal intensity,SpSla1-D3,27
